Data on 20 molecules can be found in PubChem BioAssay (NCATS).

A number with no mark means an inactive call. Inconclusive results are not listed. Calls of active or inactive are those of the source. Unless noted, calls come from the whole dose curve; as a rule, active = well fitted curve in the direction sought with a large enough effect; inconclusive = small, poorly fitted or top-dose-only effect, or another doubt; inactive = no such curve, though single readings can be large; an effect the other way counts as inactive or inconclusive.

A short description of test [1]: NCATS anti-infectives library activity on HEK293 viability as a counter-qHTS vs the C. elegans viability qHTS (AID 1745854). For activity change, negative = cytotoxicity: % is set by controls: 0 for no effect and ±100 for the full control effect.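 Note: HEK293 cells exposed to compounds for 24 hr before the viability read.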 Note: potency is the fitted concentration of half-maximal effect. The method, boiled down:
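Compound titrations (final up to 41.7 uM) were incubated with HEK293 cells for 24 hr at 37C under 5% CO2. Viable cells were quantified with CellTiter-Glo after 10 min at ambient temperature.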

The target of test [2] is Glutathione peroxidase 1 (Homo sapiens) (UniProt P07203). Briefly: Primary qHTS Assay for Inhibitors of Recombinant Selenoprotein Glutathione Peroxidase 1 (GPX1) (AID 1845191). Note: nearly all actives have a fitted effect of over 65% in size. In a few lines:
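GPX1 10 nM, GR 100 nM, GSH 1 mM, NADPH 0.5 mM, CHP 0.5 mM (final). 30-min cpd preincubation, RT. Ex340/Em450 read t=0, t=15 min.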

The target in test [3] is Phospholipid hydroperoxide glutathione peroxidase GPX4 (Homo sapiens) (UniProt P36969). Nature of the test: Primary qHTS Assay for Inhibitors of Recombinant Selenoprotein Glutathione Peroxidase 4 (GPX4) (AID 1845192). Note: nearly all actives have a fitted effect of over 65% in size. Note: potency is the fitted concentration of half-maximal effect. In a few lines: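 qHTS, GR-coupled: GPX4 200 nM + cpd 30 min RT → GSH 1 mM, NADPH 0.5 mM, GR 100 nM → CHP 0.5 mM start; fluor 340/450 at t0 and t15 min; no-enzyme wells as control.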

The nature of test [4]: NCATS anti-infectives library activity on the primary C. elegans qHTS viability assay (AID 1745855; calls by dose curve; note: potency is the fitted concentration of half-maximal effect). The method, boiled down: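 Titration-based screen in worms: eggs hatched overnight in M9, L1 larvae fed TOP10 capsules in S medium with compound, incubated 21 °C for 7 days; fluorescent objects gated by size and intensity at days 0, 3 and 7.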
(Quantitative high-throughput screening tests each substance at several concentrations.)

Test [5] in a line: Viability counterscreen for antagonist of constitutive androstane receptor (CAR) against the NCATS DSHEA and TCM libraries (AID 1794837).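 Note: compound exposure lasted 24 h before viability reading; 0% is about no effect.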 The method, boiled down: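 HepG2-CYP2B6-hCAR cells (2,500/well) were allowed to attach for 5 h, then exposed to compounds with 48 uM CITCO for 24 h at 37C. Viability was read by CellTiter-Fluor fluorescence after 1 h.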
Test [6] addresses Nuclear receptor subfamily 1 group I member 3 (Homo sapiens) (UniProt Q14994). Nature of the test: Primary qHTS for agonist of constitutive androstane receptor (CAR) against the NCATS DSHEA and TCM libraries (AID 1794839).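 Note: HepG2 cells expressing human CAR with a CYP2B6 reporter plus PK11195 antagonist; 0% is about no effect.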 In a few lines:
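HepG2-CYP2B6-hCAR cells (2,500/well) were attached for 5 h, then treated for 24 h at 37 °C with compounds plus 0.75 µM PK11195. Luciferase luminescence (ONE-Glo) was read, with CellTiter-Fluor viability (Ex/Em 405/540 nm).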

Test [7] is described as follows: HepG2 viability counterscreen (readout 2: ATP content) against the NCATS DSHEA and TCM libraries (AID 1794840).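 Note: HepG2 cells exposed to substances for about 24 h; 0% is about no effect.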 In a few lines:
(§1)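 HepG2 cells (1,000 cells/well) attached ~4 h, then treated ~24 h at 37C with substances. Protease activity read by GF-AFC (25 uM final, 30 min, Ex/Em 380/510 nm); ATP content then by CellTiter-Glo luminescence.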
A general note: The purpose of a counterscreen is to sort out artefacts and off-target activity.

A short description of test [8]: HepG2 viability counterscreen (readout 1: protease activity) against the NCATS DSHEA and TCM libraries (AID 1794841).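 Note: cells exposed to compounds for about 24 h before the protease read; 0% is about no effect.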 The method, boiled down:
as §1

Test [9] has as its target Cytochrome P450 2D6 (Homo sapiens) (UniProt P10635). Nature of the test: qHTS for inhibitors of CYP2D6 against the NCATS DSHEA and TCM libraries (AID 1919972). Note: potency is the fitted concentration of half-maximal effect. The method, boiled down:
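qHTS, concentration–response format with most substances from 19.5 nM. CYP2D6 + pro-luciferin substrate, 15 min with compound, then 1x NADPH regen, 30–45 min RT dark. Glo detection 30 min, luminescence. Quinidine control.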

For test [10], the target named is Cytochrome P450 2C9 (Homo sapiens) (UniProt P11712). Nature of the test: qHTS for inhibitors of CYP2C9 against the NCATS DSHEA and TCM libraries (AID 1919973). Note: potency is the fitted concentration of half-maximal effect. In a few lines:
(§2)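 Isoform-specific enzyme and substrate levels; enzyme-free wells as background. Reaction: 1x NADPH regenerating system, 30-45 min, room temperature, shielded from light; luminescent detection reagent added, 30 min.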

Test [11] has as its target Cytochrome P450 1A2 (Homo sapiens) (UniProt P05177). Briefly: qHTS for inhibitors of CYPIA2 against the NCATS DSHEA and TCM libraries (AID 1919976).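 Note: light from luciferin formed by CYP1A2 from a pro-luciferin substrate; series mostly up to about 37 µM; % is set by controls: 0 for no effect and ±100 for the full control effect.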 In a few lines: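 Furafylline served as the plate control. Compounds met CYP1A2 and pro-luciferin substrate 15 min before NADPH regeneration solution (1x) was added; after 30-45 min at RT, P450-Glo reagent was added for 30 min and luminescence was measured.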

Test [12] in a line: qHTS Counterscreen for compound interference against the NCATS DSHEA and TCM libraries (AID 1919978). Note: % of control where 0% means no effect. The settings on record: firefly luciferase detection reagent interference, luminescence. The method, boiled down:
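D-luciferin (1 uM final) or 100 mM potassium phosphate buffer alone was preincubated 15 min at RT with compounds (19.5 nM to 39.8 uM final). Luciferin detection reagent was then added and luminescence read after 30 min at RT.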

A short description of test [13]: Dual reporter qHTS for agonist of Pregnane X Receptor (hPXR) against the NCATS DSHEA and TCM libraries: Fluorescence readout (AID 1920058). Note: 0% is about no effect. The method, boiled down:
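In this qHTS counter-read, reporter-bearing HepG2 cells in charcoal-stripped serum received substances for approximately 24 h before viability was assessed fluorometrically with CellTiter-Fluor.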

Test [14] addresses Nuclear receptor subfamily 1 group I member 2 (Homo sapiens) (UniProt O75469). Briefly: Dual reporter qHTS for agonist of Pregnane X Receptor (hPXR) against the NCATS DSHEA and TCM libraries: Luminescence readout (AID 1920059). Note: 0% is about no effect. In a few lines: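 hPXR-LucHepG2 cells in phenol red-free DMEM with 5% charcoal-stripped FBS, 2000 cells/well, attached 5 h, then exposed 24 h at 37C to compounds; rifampicin as positive agonist control (2.8 nM–92 uM). Luciferase luminescence read.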

For test [15] the target is unchanged. Briefly: Dual reporter qHTS for antagonist of Pregnane X Receptor (hPXR) against the NCATS DSHEA and TCM libraries: Luminescence Readout (AID 1920060).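 Note: HepG2 cells carrying hPXR luciferase reporter stimulated with rifampicin at 2 µM; 0% is about no effect.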 In a few lines: (§3)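 hPXR-Luc HepG2 cells exposed 24 h at 37 C to compounds with 2 uM rifampicin in antagonist mode; luciferase luminescence measured by ONE-Glo, with CellTiter-Fluor viability read beforehand.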

Test [16] in a line: Dual reporter qHTS for antagonist of Pregnane X Receptor (hPXR) against the NCATS DSHEA and TCM libraries: Fluorescence Readout (AID 1920061). Note: 0% is about no effect. The method, boiled down: as §3
Test [17] is described as follows: Viability counterscreen for agonist of constitutive androstane receptor (CAR) against the NCATS DSHEA and TCM libraries (AID 1794838). Note: 0% is about no effect. The method, boiled down:
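HepG2-CYP2B6-hCAR cells (2,500/well) attached 5 h, then got compounds plus 0.75 uM PK11195 final. After 24 h at 37C, viability read by CellTiter-Fluor fluorescence (Ex/Em 405/540 nm).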

The target of test [18] is Cytochrome P450 3A4 (Homo sapiens) (UniProt P08684). Briefly: qHTS for inhibitors of CYP3A4 against the NCATS DSHEA and TCM libraries (AID 1919971). Note: potency is the fitted concentration of half-maximal effect. The method, boiled down:
as §2

Test [19] concerns the target Cytochrome P450 2C19 (Homo sapiens) (UniProt P33261). Nature of the test: qHTS for inhibitors of CYP2C19 against the NCATS DSHEA and TCM libraries (AID 1919974).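 Note: luminescence from luciferin released by CYP2C19 oxidation of a pro-luciferin substrate; potency is the fitted concentration of half-maximal effect.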 The method, boiled down: as §2

Nuclear receptor subfamily 1 group I member 2 (Homo sapiens), sequence (O75469 whole entry, looked up): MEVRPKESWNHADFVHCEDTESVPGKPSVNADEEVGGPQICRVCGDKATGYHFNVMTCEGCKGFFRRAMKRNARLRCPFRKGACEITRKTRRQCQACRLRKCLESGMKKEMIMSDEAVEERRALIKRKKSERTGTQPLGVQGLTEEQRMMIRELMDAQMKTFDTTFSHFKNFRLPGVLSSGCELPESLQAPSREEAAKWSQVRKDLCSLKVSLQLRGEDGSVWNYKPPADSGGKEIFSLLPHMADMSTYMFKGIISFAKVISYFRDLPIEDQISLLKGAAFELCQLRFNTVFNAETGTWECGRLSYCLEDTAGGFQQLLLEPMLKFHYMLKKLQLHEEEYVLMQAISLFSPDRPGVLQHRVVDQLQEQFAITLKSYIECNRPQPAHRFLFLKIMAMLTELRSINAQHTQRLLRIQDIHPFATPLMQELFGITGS
Glutathione peroxidase 1 (Homo sapiens), sequence (P07203 whole entry, looked up): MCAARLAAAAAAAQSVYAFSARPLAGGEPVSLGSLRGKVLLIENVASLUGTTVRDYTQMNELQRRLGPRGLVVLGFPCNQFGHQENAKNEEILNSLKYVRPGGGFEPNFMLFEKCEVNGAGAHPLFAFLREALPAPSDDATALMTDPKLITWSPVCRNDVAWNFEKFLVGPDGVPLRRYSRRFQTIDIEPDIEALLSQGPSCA
Phospholipid hydroperoxide glutathione peroxidase GPX4 (Homo sapiens), sequence (P36969 whole entry, looked up): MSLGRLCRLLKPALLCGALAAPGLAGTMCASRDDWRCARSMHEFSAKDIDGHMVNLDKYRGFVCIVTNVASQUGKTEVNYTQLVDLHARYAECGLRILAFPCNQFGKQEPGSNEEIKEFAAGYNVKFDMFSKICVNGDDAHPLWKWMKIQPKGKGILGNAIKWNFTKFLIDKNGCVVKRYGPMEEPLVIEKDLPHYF
Nuclear receptor subfamily 1 group I member 3 (Homo sapiens), sequence (Q14994 whole entry, looked up): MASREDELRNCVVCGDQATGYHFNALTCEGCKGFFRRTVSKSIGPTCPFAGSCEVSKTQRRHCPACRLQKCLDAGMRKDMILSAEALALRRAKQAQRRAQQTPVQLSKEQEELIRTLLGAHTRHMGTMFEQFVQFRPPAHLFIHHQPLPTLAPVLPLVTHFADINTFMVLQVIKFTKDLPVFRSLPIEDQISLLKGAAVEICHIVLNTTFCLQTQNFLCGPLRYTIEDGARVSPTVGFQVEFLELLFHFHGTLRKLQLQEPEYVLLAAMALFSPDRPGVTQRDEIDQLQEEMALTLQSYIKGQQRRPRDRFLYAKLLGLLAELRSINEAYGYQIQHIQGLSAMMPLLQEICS
Cytochrome P450 2C9 (Homo sapiens), sequence (P11712 whole entry, looked up, canonical isoform): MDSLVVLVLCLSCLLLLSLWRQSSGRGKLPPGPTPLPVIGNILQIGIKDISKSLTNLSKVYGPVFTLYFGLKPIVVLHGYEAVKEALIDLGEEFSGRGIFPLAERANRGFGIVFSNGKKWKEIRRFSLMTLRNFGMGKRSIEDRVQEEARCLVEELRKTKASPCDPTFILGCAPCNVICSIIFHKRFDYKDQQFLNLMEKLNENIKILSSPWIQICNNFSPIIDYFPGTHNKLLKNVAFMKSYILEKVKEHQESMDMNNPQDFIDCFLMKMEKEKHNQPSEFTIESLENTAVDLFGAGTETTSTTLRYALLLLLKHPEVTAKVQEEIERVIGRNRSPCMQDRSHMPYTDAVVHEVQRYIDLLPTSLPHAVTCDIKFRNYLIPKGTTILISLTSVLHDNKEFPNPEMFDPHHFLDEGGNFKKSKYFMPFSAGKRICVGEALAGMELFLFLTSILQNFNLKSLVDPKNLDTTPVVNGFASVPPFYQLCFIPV
Cytochrome P450 2D6 (Homo sapiens), sequence (P10635 whole entry, looked up): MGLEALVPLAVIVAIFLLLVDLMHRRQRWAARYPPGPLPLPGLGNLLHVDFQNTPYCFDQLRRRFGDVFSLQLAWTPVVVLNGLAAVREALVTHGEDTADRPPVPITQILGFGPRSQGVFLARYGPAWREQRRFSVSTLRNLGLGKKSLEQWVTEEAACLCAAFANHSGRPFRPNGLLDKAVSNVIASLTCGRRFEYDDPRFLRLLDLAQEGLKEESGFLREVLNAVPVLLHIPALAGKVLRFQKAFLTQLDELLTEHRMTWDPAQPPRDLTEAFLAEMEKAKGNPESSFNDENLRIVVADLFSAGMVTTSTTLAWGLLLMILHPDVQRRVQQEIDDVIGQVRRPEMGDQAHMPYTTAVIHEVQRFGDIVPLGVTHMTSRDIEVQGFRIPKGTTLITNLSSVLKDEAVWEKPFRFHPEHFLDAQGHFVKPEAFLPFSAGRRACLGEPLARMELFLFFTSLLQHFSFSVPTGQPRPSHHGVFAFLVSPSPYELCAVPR
Cytochrome P450 1A2 (Homo sapiens), sequence (P05177 whole entry, looked up): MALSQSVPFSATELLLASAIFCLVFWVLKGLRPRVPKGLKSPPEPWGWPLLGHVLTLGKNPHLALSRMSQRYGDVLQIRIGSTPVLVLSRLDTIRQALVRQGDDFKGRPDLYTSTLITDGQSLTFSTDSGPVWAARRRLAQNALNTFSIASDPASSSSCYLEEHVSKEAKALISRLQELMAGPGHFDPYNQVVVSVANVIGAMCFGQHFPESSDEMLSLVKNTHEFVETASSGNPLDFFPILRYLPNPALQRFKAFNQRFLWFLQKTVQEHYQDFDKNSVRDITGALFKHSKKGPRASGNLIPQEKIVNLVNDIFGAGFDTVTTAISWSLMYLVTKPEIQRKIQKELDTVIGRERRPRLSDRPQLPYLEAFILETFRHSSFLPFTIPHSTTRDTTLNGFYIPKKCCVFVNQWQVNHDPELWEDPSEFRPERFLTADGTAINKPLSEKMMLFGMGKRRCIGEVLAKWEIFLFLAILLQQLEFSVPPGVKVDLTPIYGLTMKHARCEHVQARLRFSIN
Cytochrome P450 3A4 (Homo sapiens), sequence (P08684 whole entry, looked up): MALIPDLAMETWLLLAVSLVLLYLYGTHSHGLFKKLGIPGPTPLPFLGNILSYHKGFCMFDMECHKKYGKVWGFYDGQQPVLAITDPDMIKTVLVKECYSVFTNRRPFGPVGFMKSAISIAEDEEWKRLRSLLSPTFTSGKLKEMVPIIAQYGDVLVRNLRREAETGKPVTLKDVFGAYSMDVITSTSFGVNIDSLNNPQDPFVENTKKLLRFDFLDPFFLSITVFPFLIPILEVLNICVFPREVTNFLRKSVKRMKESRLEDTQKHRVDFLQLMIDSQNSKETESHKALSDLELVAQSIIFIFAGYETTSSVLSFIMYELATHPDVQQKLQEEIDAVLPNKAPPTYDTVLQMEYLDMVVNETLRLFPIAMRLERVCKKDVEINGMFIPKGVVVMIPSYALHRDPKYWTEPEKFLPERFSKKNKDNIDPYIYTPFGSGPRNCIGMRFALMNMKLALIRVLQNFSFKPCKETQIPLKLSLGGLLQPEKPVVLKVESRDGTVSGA
Cytochrome P450 2C19 (Homo sapiens), sequence (P33261 whole entry, looked up): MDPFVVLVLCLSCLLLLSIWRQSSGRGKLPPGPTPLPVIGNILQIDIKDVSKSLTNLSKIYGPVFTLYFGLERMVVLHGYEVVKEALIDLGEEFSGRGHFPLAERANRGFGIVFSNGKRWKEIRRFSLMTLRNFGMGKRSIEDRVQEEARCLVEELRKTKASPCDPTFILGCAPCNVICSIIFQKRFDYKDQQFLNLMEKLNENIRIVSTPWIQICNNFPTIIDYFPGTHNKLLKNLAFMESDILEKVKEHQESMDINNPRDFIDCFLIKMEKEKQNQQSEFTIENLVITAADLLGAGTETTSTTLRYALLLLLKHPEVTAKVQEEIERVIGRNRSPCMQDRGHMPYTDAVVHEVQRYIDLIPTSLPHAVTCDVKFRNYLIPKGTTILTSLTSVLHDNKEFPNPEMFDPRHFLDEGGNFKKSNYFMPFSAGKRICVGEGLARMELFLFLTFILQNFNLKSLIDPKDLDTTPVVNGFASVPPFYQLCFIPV

For `CCCCCCCCCCCCCCCCOCCCOP(=O)(O)CO[C@H](CO)Cn1ccc(N)nc1=O`, in [1], the activity change, negative = cytotoxicity was -5.25% [at 8.35 µM].
`O=C(O)CCc1ccc(O)cc1`: the Potency result in test [1] is “inactive”.
Still for that read-out and setting: in the case of `O=c1cc(-c2ccc(O)c(O)c2)oc2c([C@@H]3O[C@H](CO)[C@@H](O)[C@H](O)[C@H]3O)c(O)cc(O)c12` it was “inactive”.
On the same count and under the same terms, in the case of `CC(C)=C1C/C=C(\C)CC/C=C(\C)CC1=O` it was “inactive”; in that of `CC(=O)OC(C)(C)CCC(=O)[C@](C)(O)C1[C@H](O)C[C@@]2(C)C3CC=C4C(C[C@H](O)[C@@H](O)C4(C)C)[C@]3(C)C(=O)C[C@]12C` (stereo partly drawn), “inactive”; in that of `CC(C)(C)OC(=O)N[C@H]1CCCCC/C=C\[C@@H]2C[C@@]2(C(=O)NS(=O)(=O)C2CC2)NC(=O)[C@@H]2C[C@@H](OC(=O)N3Cc4cccc(F)c4C3)CN2C1=O`, “inactive”.
The same measure, in the same setting: then `NC1=N[C@@](c2cccc(-c3cncnc3)c2)(c2ccnc(C(F)F)c2)c2cccc(F)c21`, with “inactive”; and `Cn1c(Cn2ccc(C(F)(F)F)c(Oc3cc(Cl)cc(C#N)c3)c2=O)n[nH]c1=O`, with “inactive”; and `CC(C)Nc1nc2cc(Cl)c(Cl)cc2n1[C@H]1O[C@@H](CO)[C@H](O)[C@@H]1O`, with “inactive”.
For `CC(C)CS(=O)(=O)c1oc(-c2ccc(F)cc2)nc1S(=O)(=O)c1ccccc1`, the Potency in test [1] is 3.98 µM (active).
As for `COc1ccc2cc1Oc1ccc(cc1)C[C@H]1c3cc(c(OC)cc3CCN1C)Oc1c(O)c(OC)cc3c1[C@H](C2)N(C)CC3`, the Potency entry in test [1] is “inactive”.
Regarding `Cc1cnc(C(=O)N[C@H]2CCCCC/C=C\[C@@H]3C[C@@]3(C(=O)NS(=O)(=O)C3CC3)NC(=O)[C@@H]3C[C@@H](Oc4nc5ccccc5c5ccccc45)CN3C2=O)cn1`, the Potency entry in test [1] is “inactive”.
In the case of `COC(=O)N[C@H](C(=O)N1CC2(CC2)C[C@H]1c1ncc(-c2ccc3c(c2)C(F)(F)c2cc(-c4ccc5nc([C@@H]6[C@H]7CC[C@H](C7)N6C(=O)[C@@H](NC(=O)OC)C(C)C)[nH]c5c4)ccc2-3)[nH]1)C(C)C`, the Potency result in test [1] and in test [2] was “inactive” in each case. In addition, the Potency in test [3] was 3.55 µM (active).
Consider `CC1(C)CC[C@]2(C(=O)O)CC[C@]3(C)C(=CC[C@@H]4[C@@]5(C)CC[C@H](O)C(C)(C)[C@@H]5CC[C@]43C)[C@@H]2C1`, for which the Potency result in [1], in [4] and in test [2] was “inactive” each time.
Regarding `CCCC[C@H](NC(=O)[C@@H]1[C@@H]2[C@H](CN1C(=O)[C@@H](NC(=O)NC1(CS(=O)(=O)C(C)(C)C)CCCCC1)C(C)(C)C)C2(C)C)C(=O)C(=O)NC1CC1`, the Potency result in [1] and in test [4] was “inactive” each time.
In the case of `CC(C)=CCC[C@](C)(OC1OC(COC2OCC(O)C(O)C2O)C(O)C(O)C1O)[C@H]1CC[C@]2(C)[C@@H]1[C@H](O)C[C@@H]1[C@@]3(C)CC[C@H](OC4OC(CO)C(O)C(O)C4OC4OC(CO)C(O)C(O)C4O)C(C)(C)[C@@H]3CC[C@]12C` (stereo partly drawn), the Potency result in test [1], in test [6], in [2], in [9], in [10] and in test [11] was “inactive” each time. Further, in test [14], the Potency result was “inactive”. In addition, the call in test [5], in test [7], in [8], in test [13], in test [15] and in test [16] was inactive. The max response in test [12] was 4.44%.
For `O=c1cc(-c2ccc(O)c(-c3c(O)cc(O)c4c(=O)cc(-c5ccc(O)cc5)oc34)c2)oc2cc(O)cc(O)c12`, the Potency result in test [1] and in test [4] was “inactive” throughout.
In the case of `CC(C)(C)NC(=O)N[C@H](C(=O)N1C[C@H]2[C@@H]([C@H]1C(=O)NC(CC1CCC1)C(=O)C(N)=O)C2(C)C)C(C)(C)C` (stereo partly drawn), the Potency result in test [1], in test [2] and in test [3] was “inactive” each time.
In the case of `COc1cc(-c2oc3cc(O)cc(O)c3c(=O)c2O)ccc1O`, the Potency entry in test [1], in test [6] and in test [14] was “inactive” each time. For the same molecule, the molecule was classed as inactive in [5], in test [17], in [7], in test [8], in test [13] and in test [15]. In addition, the molecule was classed as inactive in test [16]. Moreover, the Potency in test [18] is 11.2 µM (active); in test [9], 4.47 µM (active); in [10], 4.47 µM (active); in [19], 7.94 µM (active). The max response in test [12] was -5.64%.
With `CC(C)c1nc(CN(C)C(=O)N[C@@H](CCN2CCOCC2)C(=O)N[C@H](CC[C@H](Cc2ccccc2)NC(=O)OCc2cncs2)Cc2ccccc2)cs1`, the Potency result in test [1], in test [2] and in [3] was “inactive” in each case. Further, the Potency in test [4] is 23 µM (active).
